The values that follow come from PubChem BioAssay AID920 (The Scripps Research Institute Molecular Screening Center, 2007).

In all, about 200,000 compounds went through this assay and about 700 (0.35%) were called active. The full list was thinned out, with actives kept by preference. Values without a mark were called inactive.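 The calls were made as follows: active = inhibition above a set limit, the mean inhibition across all tested compounds plus 3 SD (cut at about 34% in these data); inactive = the rest.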

This experiment in a line: blockers of IFN-gamma driven STAT1 reporter – cell-based, HTS, luciferase reporter, primary screen (AID 920).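 Also: 0% = IFN-gamma with DMSO and 100% = IFN-gamma with 300 µM nifuroxazide.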 The note with it: NIH 3T3 STAT1-luciferase reporter, luminescence, at 5.5 µM, stronger effect = higher value. (Reporter assays use an easily measured gene product as a stand-in for the process of interest.)
What is called inhibition is the drop in the measured response relative to a control, in per cent. As to `COc1ccccc1C(=O)NNC(=O)c1ccc(NC(=O)c2ccccc2)cc1`, the inhibition is 3.37%.
Take `Cc1ccc(-c2nc(-c3cccnc3)sc2CC(=O)Nc2ccc(C)c(Cl)c2)cc1`: the inhibition is 13.7%.
For the compound `COc1ccc(-c2csc(Nc3ccccn3)n2)cc1`, the inhibition was -12.9%.
As to `O=c1cc(CSc2ccc(Cl)cc2)nc(N2CCOCC2)[nH]1`, the inhibition was 2.61%.
The same measure for `Cc1ccsc1C(=O)OCC(=O)c1cc(C)n(CC2CCCO2)c1C` (stereo not drawn): 77.5% (active); for `Cn1cc([N+](=O)[O-])c(C(=O)Nc2cnn(Cc3ccc(F)cc3)c2)n1`: 20.5%.
With `O=C(Nc1nc2ccc([N+](=O)[O-])cc2s1)c1ccc(S(=O)(=O)N2CCCc3ccccc32)cc1`, the inhibition was 12.3%.
Regarding `O=C(/C=C/c1ccccc1[N+](=O)[O-])NCC1CCCO1` (stereo not drawn), the inhibition is -5.46%.
For `OCCC1CN(Cc2cccc(O)c2)CCN1CCc1ccccc1` (stereo not drawn), the inhibition is 8.18%.
As for `CC1=C(C)CC(C(=O)NC(C)CCc2ccccc2)C(C(=O)O)C1` (stereo not drawn), the inhibition is -0.81%.
Turning to `CCn1c(SCC(=O)Nc2ccc(OC)c(OC)c2)nnc1-c1c[nH]c2ccccc12`, the inhibition was 3.46%.
Turning to `Cc1cc(N2CCN(Cc3ccc4c(c3)OCO4)CC2)n2ncnc2n1`, the inhibition is 6.31%.
With `O=C(COc1ccccc1)Nc1ccc(N2CCN(C(=O)c3cccs3)CC2)cc1`, the inhibition was -5.48%.
For `CCC(C)Sc1nnc(-c2c[nH]c3ccccc23)n1CCOC` (stereo not drawn), the inhibition was 3.54%.
Regarding `C[C@@H]1C[C@@H]2O[C@H]2/C=C\C=C\C(=O)Cc2c(Cl)c(O)cc(O)c2C(=O)O1`, the inhibition is 41.3% (active).
Take `Cc1nc2ccc(NC(=S)N3CCC(C)CC3)cc2nc1C`: the inhibition was -19.9%.
For the compound `CC(C)Cn1c(N)c(C(=O)NCc2cccs2)c2nc3ccccc3nc21`, the inhibition is -2.91%.
The same measure for `COc1ccc(/C=N/NC(=O)c2ccccc2)cc1OS(=O)(=O)c1ccccc1`: 6.31%.
In the case of `Cn1cc([N+](=O)[O-])c(C(=O)Nc2ccc3c(c2)OCCO3)n1`, the inhibition was 48.8% (active).
For the compound `COc1ccc(C2c3c(C)nn(-c4ccccc4)c3NC(=O)N2c2ccccc2)cc1` (stereo not drawn), the inhibition was -3.45%.
With `Fc1ccc2[nH]c3c(N4CCSCC4)ncnc3c2c1`, the inhibition was 25.6%.
Regarding `C=CCN1C(=O)C(Cc2ccc(OCC)cc2)SC1=Nc1ccc(C(=O)O)cc1` (stereo not drawn), the inhibition is 11.1%.
Regarding `CC1CC(C)CN(C(=O)CSc2ccsc2[N+](=O)[O-])C1` (stereo not drawn), the inhibition is 1.9%.
Turning to `CCOC(=O)C(C)Sc1nc2ccccc2c(=O)n1CC1CCCCC1` (stereo not drawn), the inhibition is 2.46%.
The result for `Cc1cc(O)c(NC(=O)c2ccc(C)c([N+](=O)[O-])c2)cc1C` reads -3.86%; that for `COc1ccc(CCNC(=O)COC(=O)/C=C/c2cccs2)cc1OC`, 9.78%.
For `S=C(Nc1ccc(Br)cc1Cl)N1CCC2(CC1)OCCO2`, the inhibition was -18.2%.
The same measure for `O=C(O)c1ccc(N/N=C/c2cn(-c3ccccc3)nc2-c2cccs2)cc1`: -5.55%; for `O=C(NCCCO)/C(=C\C=C\c1ccccc1)NC(=O)c1ccccc1Cl`: 3.7%.
In the case of `Cc1ccc(NC(=S)N2CCN(c3ncccn3)CC2)cc1C`, the inhibition was 0.8%.
`Oc1ccc(-c2nncn2-c2ccccc2)cc1`: the inhibition is -0.73%.
As for `CCCC(=O)Nc1ccccc1N1CCN(C(=O)c2ccccc2)CC1`, the inhibition is 34.8% (active).
Take `CCCOc1cc(C)c(S(=O)(=O)n2nnc3ccccc32)cc1C`: the inhibition is -0.4%.
The same measure for `Cc1cc([N+](=O)[O-])nn1Cc1ccc(F)cc1`: 6.91%; for `CCCN1C(=O)C(Cc2nc3ccccc3c(=O)n2-c2ccccc2)c2cc(C)ccc21` (stereo not drawn): 6.11%; for `NS(=O)(=O)c1cccc(NC(=O)CSc2nc3ccccc3n2-c2ccccc2)c1`: 55.1% (active).
Consider `Cc1ccsc1C(=O)OCC(=O)c1cc2ccccc2o1`, for which the inhibition is -6.53%.
On to `O=C(CSC(=S)N1CCOCC1)c1ccccc1`, for which the inhibition was -27.1%.
As for `Cc1noc(C)c1COc1cccc(C(=O)Nc2cccnc2)c1`, the inhibition was 2.53%.
The result for `CN1c2ccccc2-c2nc3ccccc3n2C1c1ccco1` (stereo not drawn) reads -3.93%; that for `Cc1ccc(-c2cn3cc(C)ccc3n2)cc1`, 94.3% (active); that for `CS(=O)(=O)N(Cc1ccccc1)c1ccc(C(=O)NN=C2CCCCCC2)cc1`, 6.58%.
Turning to `O=C(O)CSc1nnc(-c2ccc3c(c2)OCO3)n1-c1ccccc1`, the inhibition is -5.92%.
The same measure for `COCCn1c(C)cc(C2=NNC(=Nc3ccc(F)cc3)SC2)c1C`: -36.4%; for `CCOc1ccc(OCc2cccc(C(=O)N(CC)CC)c2)cc1`: 61% (active); for `COc1cc(SC)ccc1C(=O)Nc1cc(C)ccn1`: -2.53%.
In the case of `Cc1nnc(CN(C)Cc2cn[nH]c2-c2ccc(-c3ccccc3)cc2)o1`, the inhibition was -18.1%.
With `Cc1ccccc1-n1cc(CNC(=O)CC2C(=O)NCCN2C/C=C/c2ccccc2)cn1` (stereo not drawn), the inhibition is -1.08%.
As for `CCOC(=O)N1CCN(C(=O)C2CCN(c3ncnc4c3sc3cccc(F)c34)CC2)CC1`, the inhibition is 37.1% (active).
Regarding `CCN(CC)C(=O)c1ccc(O)c(OC)c1`, the inhibition was 1.97%.
Turning to `CC[C@H]1CN2CCc3cc(OC)c(OC)cc3[C@@H]2C[C@@H]1C[C@H]1NCCc2cc(OC)c(OC)cc21`, the inhibition was 71.5% (active).
As to `Fc1ccc2[nH]c3c(N4CCN(Cc5ccc6c(c5)OCO6)CC4)ncnc3c2c1`, the inhibition is 45.1% (active).
In the case of `COc1ccc(C2=NN(C(=O)CCC(=O)O)C(c3cccs3)C2)cc1OC` (stereo not drawn), the inhibition is 3.75%.
Take `N/C(=N\OC(=O)Cc1ccccc1[N+](=O)[O-])c1ccc(Br)cc1`: the inhibition is 0.32%.
In the case of `COC(=O)C1=CN(Cc2ccc(OC)c(OC)c2)C=C(C(=O)OC)C1c1cccs1`, the inhibition is 59.2% (active).
On to `Cc1ccc(Oc2ccc(N)cc2)cc1`, for which the inhibition is -19.6%.
`O=C(c1cn(-c2ccccc2)nc1-c1cc2ccccc2oc1=O)N1CCOCC1`: the inhibition was 2.66%.
Consider `CCOC(=O)N1CCN(C(=O)CSc2nnc(-c3c[nH]c4ccccc34)n2CCOC)CC1`, for which the inhibition is 37.2% (active).
The result for `Nc1ccc(OCC(O)C[n+]2ccc(CCS(=O)(=O)[O-])cc2)cc1` (stereo not drawn) reads 0.06%; that for `COc1ccc(NC(=S)NCCN2CCC(C)CC2)cc1`, 4.93%.
In the case of `COc1ccc([C@H]2[C@H](C(C)=O)N3N=Cc4ccccc4C3C23C(=O)OC(C)(C)OC3=O)cc1` (stereo partly drawn), the inhibition was -13.7%.
Regarding `Cc1nn(C)c(C)c1CN(C(=O)CCc1nnc(Cc2c[nH]c3ccccc23)o1)C(C)C`, the inhibition is -1.77%.
Regarding `Cc1cccc(C(=O)Nc2ccc3c(c2)C(=O)N(CC(C)C)C3=O)c1`, the inhibition is -24.8%.
Consider `Brc1ccc2nc(N3CCCC3)sc2c1`, for which the inhibition was -39.3%.
Regarding `CCn1c(CSc2nc(C)cc(C)n2)nnc1SCC(N)=O`, the inhibition was -4.79%.
Take `Cc1ccc(C(C)(C)C)c(OCCCCN2CCCC2)c1`: the inhibition was 9.92%.
As to `O=C(Nc1ccc2c(c1)OCCO2)c1cnccn1`, the inhibition is -23.3%.
For the compound `COc1ccc(CC(=O)Nc2cc(S(=O)(=O)N3CCCCC3)ccc2N2CCN(C)CC2)cc1`, the inhibition is 1.82%.
With `CCc1ccc(NC(=O)Nc2ccncc2)cc1`, the inhibition is -10.4%.
With `CC(=O)NC(Cc1ccc(F)c(F)c1)C(=O)NC1CCN(c2nnnn2-c2ccccc2)CC1` (stereo not drawn), the inhibition was 5.49%.
For `COc1ccc(C2CC(c3cccs3)=NN2C(=O)CSc2nncs2)cc1OC` (stereo not drawn), the inhibition was 17%.
As to `O=C(COC(=O)CCc1ccc(S(=O)(=O)N2CCOCC2)cc1)Nc1cccc(Cl)c1`, the inhibition was -8.09%.
The same measure for `COc1ccc(C(=O)/C=C/Nc2ccccn2)cc1`: 82.5% (active); for `CCOC(=O)C1(Cc2ccc(Cl)cc2)CCN(C(=O)C2=NNC(=O)CC2)CC1`: 2.27%.
The same measure for `NC(N)=NCCCc1cn(CC(=O)N2CCNCC2)nn1`: 3.04%; for `COc1ccc(C2CC(c3cccs3)=NN2c2ccc(F)cc2)cc1OC` (stereo not drawn): -5.19%; for `O=C(CCN1CCN(c2ccccc2)CC1)NNC(=S)Nc1ccccc1`: 12.2%.
The result for `CCc1cc(CNC(=O)CC2C(=O)NCCN2CC2CCCCC2)on1` (stereo not drawn) reads 6.89%; that for `CN(Cc1cccnc1)C(=O)c1cc(COc2ccc3ncccc3c2)on1`, 34.3% (active); that for `Cc1ccc2[nH]cc(CCCN3C(=O)c4ccccc4C3=O)c2c1`, 0.21%.
For `CCC1CCCCN1CCCNC(=O)c1cc2c(Cl)nc3ccccc3c2s1` (stereo not drawn), the inhibition is -24.2%.
With `COc1ccc2nc(Nc3nc4cc5c(cc4s3)OCCO5)sc2c1`, the inhibition was -15.9%.
The result for `c1c2c(cc3sc(N4CCCCC4)nc13)OCCO2` reads 47.8% (active).
For `Cn1c(N)c(C(=O)COC(=O)/C=C/c2ccc(OC(F)F)cc2)c(=O)n(C)c1=O`, the inhibition is 5.58%.
The same measure for `O=C(NNC(=O)C1CCN(c2ncccn2)CC1)c1ccccc1`: -0.55%.
With `COc1ccc(CCC(=O)OCC(=O)Nc2ccc(C)c(S(=O)(=O)N(C)C)c2)cc1`, the inhibition is 1.53%.
Consider `Cc1cccc(N2CCN(c3ccc(NC(=O)/C=C\C(=O)O)cc3)CC2)c1`, for which the inhibition is 1.29%.
`CC(=O)c1c(C)[nH]c(C(=O)OCC(=O)Nc2sc3c(c2C#N)CCCC3)c1C`: the inhibition is -6.37%.
On to `S=C(NCCc1ccccc1)N1CCn2cccc2C1c1ccncc1` (stereo not drawn), for which the inhibition was 21.8%.
For the compound `CCc1cc2c(SCC(=O)Nc3ncc(Cl)c(C)c3Cl)ncnc2s1`, the inhibition is -4.22%.
As to `O=c1cnnc(Nc2ccccc2F)[nH]1`, the inhibition was -3.73%.
Consider `CN(CC(=O)Nc1cccc(F)c1)CC(=O)Nc1cccc([N+](=O)[O-])c1`, for which the inhibition was 9.08%.
Take `CCOC(=O)C1(CCOc2ccccc2)CCN(C(=O)c2cncs2)CC1`: the inhibition is -0.02%.
For the compound `CCC(=O)Nc1ccccc1N1CCN(S(C)(=O)=O)CC1`, the inhibition is 2.52%.
The same measure for `COc1cccc(-c2nn(-c3ccccc3)cc2/C=C(\C#N)C(=O)NCCCn2ccnc2)c1`: -6.77%; for `CCOC(=O)C(=CNc1cccc(C)n1)C(=O)OCC`: 43.5% (active).
For `CSc1ccc(CN(C)CC(=O)NCc2ccc(F)cc2)cc1`, the inhibition is -7.18%.
The same measure for `COc1ccc(C(=O)Nc2ccccc2C(=O)N/N=C/c2ccc(O)c(OC)c2)cc1`: 99.9% (active).
